Where “and” joins values, the source holds several entries; their conditions need not be identical. Equal entries are not always repeated. Structures can show the parent of a compound that is named as a salt.
These compounds were tested on LASCPC-01 (assay: cell viability relative to DMSO control (fraction); higher = less growth inhibition (more viable cells)). Conditions: 2 µM; 72 h.
Experimental: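 High-throughput single-dose screen in the LASCPC-01 NEPC cell line in 384-well plates. Cells were treated with each compound at 2 µM for 72 h, and viability was read by CellTiter-Glo luminescence. Values are normalised to the DMSO control (compound/DMSO) from three replicates; only the 5-HT-related subset of the 7315-compound library is given.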
With `COc1cc(/C=C/C(=O)O)ccc1O` [Sodium ferulic] the cell viability was 0.909.
In the case of `CN(C)CCC[C@@]1(c2ccc(F)cc2)OCc2cc(C#N)ccc21` [Escitalopram Oxalate], the cell viability is reported as 0.982.
Compound `O=C(O[C@@H]1C[C@@H]2C[C@H]3C[C@H](C1)N2CC3=O)c1c[nH]c2ccccc12` [Dolasetron mesylate hydrate] has a cell viability of 1.07.
`COc1ccccc1N1CCN(CCCNc2cc(=O)n(C)c(=O)n2C)CC1` [Urapidil HCl] gave a cell viability of 0.425.
For `CN(C)CCCN1c2ccccc2CCc2ccccc21` [Imipramine hydrochloride], the cell viability was 1.13.
With `COCCCN1CCC(NC(=O)c2cc(Cl)c(N)c3c2OCC3)CC1` [Prucalopride] the cell viability was 0.922.
Work on `Cc1ccc(C(=O)Oc2ccc(C(CN(C)C)C3(O)CCCCC3)cc2)cc1` (stereo not given) [Ansofaxine hydrochloride] yielded a cell viability of 0.931.
`N#Cc1cc(CN2CCC(Nc3ncnc4sc(Cl)cc34)CC2)ccc1F` gave a cell viability of 0.875.
`CCOc1cc(N)c(Cl)cc1C(=O)NCC1CN(Cc2ccc(F)cc2)CCO1` (stereo not given) [Mosapride Citrate] was tested, and the cell viability was 0.912.
`CN[C@H]1CC[C@@H](c2ccc(Cl)c(Cl)c2)c2ccccc21` [Sertraline HCl] showed a cell viability of 0.833.
`COc1cc(N)c(Cl)cc1C(=O)NC1CCN(CCCOc2ccc(F)cc2)CC1OC` (stereo not given) [Cisapride] gave a cell viability of 0.803.
In the case of `CC(CN(C)C)CN1c2ccccc2CCc2ccccc21` (stereo not given) [Trimipramine maleate], the cell viability is reported as 1.01.
With `CCC(=O)c1c(O)cc(O)cc1O` [Flopropione] the cell viability was 0.95.
`N=C(N)NC(=N)Nc1ccccc1` [Phenylbiguanide] was tested, and the cell viability was 0.637.
In the case of `CN(C)CC[C@@H](c1ccc(Cl)cc1)c1ccccn1` [Dexchlorpheniramine Maleate], the cell viability is reported as 0.891.
In the case of `Cc1nc2sccn2c(=O)c1CCN1CCC(=C(c2ccc(F)cc2)c2ccc(F)cc2)CC1` [Ritanserin], the cell viability is reported as 0.989.
Compound `CNCCC(Oc1ccc(C(F)(F)F)cc1)c1ccccc1` (stereo not given) [Fluoxetine HCl] has a cell viability of 1.02.
`O=C1Cc2cc(CCN3CCN(c4nsc5ccccc45)CC3)c(Cl)cc2N1` [Ziprasidone] gave a cell viability of 0.987.
In the case of `CN(C)CCC=C1c2ccccc2CCc2ccccc21` [Amitriptyline HCl], the cell viability is reported as 1.15.
In the case of `CNCCC(Oc1ccc(C(F)(F)F)cc1)c1ccccc1` (stereo not given) [Fluoxetine hydrochloride], the cell viability is reported as 0.686.
`CNc1nn2c(C)c(N(C)C)c(C)nc2c1S(=O)(=O)c1ccccc1` was tested, and the cell viability was 0.978.
In the case of `CC(C)(C)c1ccc(CN2CCN(C(c3ccccc3)c3ccc(Cl)cc3)CC2)cc1` (stereo not given) [Buclizine HCl], the cell viability is reported as 0.896.
With `N[C@@H](Cc1c[nH]c2ccccc12)C(=O)O` [L-Tryptophan] the cell viability was 0.904.
For `CCN(CC)CCOC(=O)C(Cc1cccc2ccccc12)CC1CCCO1` (stereo not given) [Nafronyl oxalate], the cell viability was 1.07.
In the case of `CN(C)CC(c1ccc(O)cc1)C1(O)CCCCC1` (stereo not given) [Desvenlafaxine Succinate], the cell viability is reported as 0.883.
Work on `CNS(=O)(=O)CCc1ccc2[nH]cc(C3CCN(C)CC3)c2c1` [Naratriptan hydrochloride] yielded a cell viability of 1.02.
`Cc1cc(-c2ccccc2)nnc1NCCN1CCOCC1` [Minaprine dihydrochloride] gave a cell viability of 1.
`CN1CCC(c2c[nH]c3ccc(NC(=O)c4ccc(F)cc4)cc23)CC1` gave a cell viability of 0.954.
`COc1ccccc1N1CCN(CCN2C(=O)CC3(CCCC3)CC2=O)CC1` [BMY 7378 dihydrochloride] was tested, and the cell viability was 1.07.
For `O=C1CCc2ccc(OCCCCN3CCN(c4cccc(Cl)c4Cl)CC3)cc2N1` [Aripiprazole], the cell viability was 1.05.
With `CC1(C)C(=O)N(CCN2CCC(C(=O)c3ccc(F)cc3)CC2)c2ccccc21` the cell viability was 0.991.
With `CN(C)CC(c1ccc(O)cc1)C1(O)CCCCC1` (stereo not given) [Desvenlafaxine] the cell viability was 1.
Compound `COc1ccc2cccc(CCNC(C)=O)c2c1` [Agomelatine] has a cell viability of 1.07.
`C=CCc1ccccc1OCC(O)CNC(C)C` (stereo not given) [Alprenolol] was tested, and the cell viability was 1.03.
With `CC(C)c1cc(-c2ccc(F)c3ccccc23)nc(N)n1` the cell viability was 1.05 and 0.845 and 0.897.
In the case of `O=c1n(CCCN2CCN(c3cccc(Cl)c3)CC2)nc2ccccn12` [Trazodone hydrochloride], the cell viability is reported as 1.04.
`CC1(C)C(=O)N(CCN2CCC(C(=O)c3ccc(F)cc3)CC2)c2ccccc21` [LY-310,762 hydrochloride] was tested, and the cell viability was 0.89.
Compound `COc1cccc([C@H](O)C2CCN(CCc3ccc(F)cc3)CC2)c1OC` [Volinanserin] has a cell viability of 1.06.
`O=C1CC2(CCCC2)CC(=O)N1CCCCN1CCN(c2ncccn2)CC1` [Buspirone hydrochloride] showed a cell viability of 1.08.
Compound `NCCc1c[nH]cn1` [Histamine] has a cell viability of 1.07.

Source: the supplement of paper PMC10042075
